# PubChem BioAssay (NCI)
# About 83,000 compounds went through this panel and 20% of them were active in at least one assay; those are over-represented in the sample as a whole.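 Values shown are percent growth following 48 h exposure of cells in 96-well plates to a single concentration of compound; below 10 was considered active.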 Unmarked numbers belong to inactive results. Calls of active or inactive are those of the source.
# System: SK-MEL-5 melanoma
# Test: NCI-60 one-dose screen, 48 h (100 = growth as untreated, 0 = no growth, -100 = all killed)
# Details: 10 µM unless noted
row,Structure (SMILES),growth
1,COc1ccc(C(=O)Nc2ncc(Cc3cccc(Cl)c3)s2)cc1OC,-25.9% (active)
2,CN[C@]12CC3(C=CC(=O)C=C3)O[C@@]1(Cc1ccc(OC)cc1)N(C)C(=O)N2,43%
3,Cc1nc2c(=O)[nH]c(SCC(=O)Nc3cccc(F)c3)nc2[nH]c1=O,102%
4,O=S(=O)(Nc1ccc(Cl)cc1)c1ccc(-c2cnc(C3CC3)o2)cc1,15.2%
5,C=CCn1c(SCC(=O)Nc2ccc(C(=O)/C=C/c3ccc(Cl)cc3)cc2)nnc1-c1cc(-c2ccc(S(N)(=O)=O)cc2)nc2ccccc12,76.8%
6,CCN1C(=O)N(CC)C2C1NN=c1s/c(=C\c3ccc(Cl)cc3Cl)c(=O)n12 (stereo not given),-20.8% (active)
7,COC(=O)[C@H]1CCCN1C[C@@H](O)CN1C(=O)/C(=C\c2cc(OC)c(OC)c(OC)c2)c2ccccc21,103%
8,CN(C)CCCC1(c2ccc(F)cc2)OCc2cc(-c3cccc4[nH]ccc34)ccc21 (stereo not given),-84.1% (active)
9,O=C1Nc2ccc(Br)cc2/C1=N/c1n[nH]c(=S)s1,97.6%
10,CCOC(=O)c1cc(-c2ccc([N+](=O)[O-])cc2)n(-c2ccc(C(=O)O)c(O)c2)c1C,52%
11,COc1ccc(-c2nn(-c3ccccc3)cc2/C=C2/SC(=S)N(C)C2=O)cc1,98.5%
12,O=C1c2cccnc2C(=O)c2c1c(C(=O)NCCn1ccnc1)c1ccccn21,-97% (active)
13,N#C/C(=C\c1ccc2ccccc2c1)c1cc2ccccc2[nH]1,35.3%
14,Cc1noc(C)c1C(=O)OCc1coc2ccccc2c1=O,80%
15,CN(C)CCNc1nc2c3cc(Cl)ccc3nn2c2ccccc12,56.1%
16,CC(=O)N1N=C(c2ccc(Nc3nc(Nc4ccc(Cl)cc4)nc(Nc4ccc(Cl)cc4)n3)cc2)CC1c1ccco1 (stereo not given),75.9%
17,CSc1nc2sc3c(c2c(=O)n1-c1ccc([N+](=O)[O-])cc1)CCCCC3,96.4%
18,Cc1cc(N)c2cc(NC(=O)/C=C\c3ccccc3Cl)ccc2n1,-94.9% (active)
19,CCN(C(=O)N1CCN(c2cc3c(cc2F)c(=O)c(C(=O)O)cn3C2CC2)CC1)c1nc(-c2ccc(Cl)cc2)cs1,-28.2% (active)
20,COC(=O)c1cc(-c2ccc(S(C)(=O)=O)cc2)[nH]c1N/N=C/c1c(Cl)cccc1Cl,25.7%

row,Structure (SMILES),growth
1,NC(=O)c1c(NC(=O)c2ccccc2)sc2c1CCC(=O)C2,-57.6% (active)
2,Cc1ccc(C2=Nc3c(N)ncnc3NC(c3ccc4c(c3)OCO4)C2)cc1 (stereo not given),33.3%
3,COc1ccc(-c2nc(SCC(C)C)nc(N/N=C\c3ccc(F)cc3)c2C#N)cc1,103%
4,COc1ccc(C(c2cc(OC)c(OC)c(OC)c2)N2CCN(c3ccccc3)CC2)cc1 (stereo not given),85.2%
5,CCCC(=O)NC(c1ccc2c(c1)OCO2)c1ccc2cccnc2c1O (stereo not given),-12.4% (active)
6,OCCNCCCOc1ccc2ncnc(Nc3ccc(Oc4cccc(C(F)(F)F)c4)c(Cl)c3)c2c1,48.9%
7,COC(=O)CCC(=O)C(=O)OC,64% [10 mM]
8,CS(=O)(=O)Nc1cc(-c2ccc3ncnc(Nc4c(Cl)ccc5c4OCO5)c3c2)cnc1Cl,-93% (active)
9,O=C1c2c(c3c4ccc(Br)cc4oc3c3[nH]c4ccccc4c23)C(=O)N1O,-71.8% (active)
10,O=C1/C(=C/c2ccc(-c3ccc(Br)cc3)o2)SC(=S)N1CCc1ccc(O)cc1,92.5%
11,CCN(CC)CCSc1nc(-c2ccccc2)c(C#N)c(=O)[nH]1,85.1%
12,O=C(CCCCCCN1CC(=O)N2[C@H](c3cc(Br)cs3)c3[nH]c4ccccc4c3C[C@H]2C1=O)NO,27%
13,C#Cc1cccc(Nc2ncnc3ccc(-c4cnc(N)nc4)cc23)c1,32.7%
14,O=C(c1ccc(Cl)cc1)N1CCN(c2ccnc3cc(Cl)ccc23)CC1,90.8%
15,COc1ccc(/C=C2\C(=O)N=C3N2NC(c2cc(Br)ccc2O)C=C(C)N3c2ccccc2)cc1 (stereo not given),97%
16,O=C(NCCCCNC(=O)OCc1ccc2c(Cl)cc(Cl)c(O)c2n1)OCc1ccc2c(Cl)cc(Cl)c(O)c2n1,-46.4% (active)
17,CCCCCCCCCCCCCCCCCCOc1ccccc1CC(=O)NCC[N+]1(C)CCCC1,73%
18,C=C1CC[C@@H]2[C@](C)(COC(C)=O)[C@H](OC(C)=O)CC[C@@]2(C)[C@@H]1CC(Sc1ccccc1)C1=CCOC1=O (stereo not given in full),13.5%
19,COc1cc(CNS(=O)(=O)c2ccc(C)cc2)ccc1OCc1cn(-c2ccc(Br)cc2)nn1,97.8%
20,CC(=O)Cc1nsc(NC(=O)c2cc(-c3cc(Cl)cc(Cl)c3)oc2C)n1,99.9%

# System: UACC-62 melanoma
# Test: as above
# Details: 10 µM unless noted
row,Structure (SMILES),growth
1,COc1ccc(C(=O)Nc2ncc(Cc3cccc(Cl)c3)s2)cc1OC,10.6%
2,CN[C@]12CC3(C=CC(=O)C=C3)O[C@@]1(Cc1ccc(OC)cc1)N(C)C(=O)N2,-43% (active)
3,Cc1nc2c(=O)[nH]c(SCC(=O)Nc3cccc(F)c3)nc2[nH]c1=O,98.9%
4,O=S(=O)(Nc1ccc(Cl)cc1)c1ccc(-c2cnc(C3CC3)o2)cc1,17.3%
5,C=CCn1c(SCC(=O)Nc2ccc(C(=O)/C=C/c3ccc(Cl)cc3)cc2)nnc1-c1cc(-c2ccc(S(N)(=O)=O)cc2)nc2ccccc12,71.9%
6,CCN1C(=O)N(CC)C2C1NN=c1s/c(=C\c3ccc(Cl)cc3Cl)c(=O)n12 (stereo not given),28.9%
7,COC(=O)[C@H]1CCCN1C[C@@H](O)CN1C(=O)/C(=C\c2cc(OC)c(OC)c(OC)c2)c2ccccc21,95.2%
8,CN(C)CCCC1(c2ccc(F)cc2)OCc2cc(-c3cccc4[nH]ccc34)ccc21 (stereo not given),37.5%
9,O=C1Nc2ccc(Br)cc2/C1=N/c1n[nH]c(=S)s1,93.2%
10,CCOC(=O)c1cc(-c2ccc([N+](=O)[O-])cc2)n(-c2ccc(C(=O)O)c(O)c2)c1C,54%
11,COc1ccc(-c2nn(-c3ccccc3)cc2/C=C2/SC(=S)N(C)C2=O)cc1,86%
12,O=C1c2cccnc2C(=O)c2c1c(C(=O)NCCn1ccnc1)c1ccccn21,-24.5% (active)
13,N#C/C(=C\c1ccc2ccccc2c1)c1cc2ccccc2[nH]1,32.2%
14,Cc1noc(C)c1C(=O)OCc1coc2ccccc2c1=O,54.7%
15,CN(C)CCNc1nc2c3cc(Cl)ccc3nn2c2ccccc12,73.6%
16,CC(=O)N1N=C(c2ccc(Nc3nc(Nc4ccc(Cl)cc4)nc(Nc4ccc(Cl)cc4)n3)cc2)CC1c1ccco1 (stereo not given),89.9%
17,CSc1nc2sc3c(c2c(=O)n1-c1ccc([N+](=O)[O-])cc1)CCCCC3,87.1%
18,Cc1cc(N)c2cc(NC(=O)/C=C\c3ccccc3Cl)ccc2n1,-80.9% (active)
19,CCN(C(=O)N1CCN(c2cc3c(cc2F)c(=O)c(C(=O)O)cn3C2CC2)CC1)c1nc(-c2ccc(Cl)cc2)cs1,-26.7% (active)
20,COC(=O)c1cc(-c2ccc(S(C)(=O)=O)cc2)[nH]c1N/N=C/c1c(Cl)cccc1Cl,58%

row,Structure (SMILES),growth
1,NC(=O)c1c(NC(=O)c2ccccc2)sc2c1CCC(=O)C2,10.7%
2,Cc1ccc(C2=Nc3c(N)ncnc3NC(c3ccc4c(c3)OCO4)C2)cc1 (stereo not given),48.5%
3,COc1ccc(-c2nc(SCC(C)C)nc(N/N=C\c3ccc(F)cc3)c2C#N)cc1,88.6%
4,COc1ccc(C(c2cc(OC)c(OC)c(OC)c2)N2CCN(c3ccccc3)CC2)cc1 (stereo not given),55.2%
5,CCCC(=O)NC(c1ccc2c(c1)OCO2)c1ccc2cccnc2c1O (stereo not given),-5.34% (active)
6,OCCNCCCOc1ccc2ncnc(Nc3ccc(Oc4cccc(C(F)(F)F)c4)c(Cl)c3)c2c1,88.3%
7,COC(=O)CCC(=O)C(=O)OC,-52.8% [10 mM] (active)
8,CS(=O)(=O)Nc1cc(-c2ccc3ncnc(Nc4c(Cl)ccc5c4OCO5)c3c2)cnc1Cl,-52% (active)
9,O=C1c2c(c3c4ccc(Br)cc4oc3c3[nH]c4ccccc4c23)C(=O)N1O,-2.55% (active)
10,O=C1/C(=C/c2ccc(-c3ccc(Br)cc3)o2)SC(=S)N1CCc1ccc(O)cc1,49.6%
11,CCN(CC)CCSc1nc(-c2ccccc2)c(C#N)c(=O)[nH]1,108%
12,O=C(CCCCCCN1CC(=O)N2[C@H](c3cc(Br)cs3)c3[nH]c4ccccc4c3C[C@H]2C1=O)NO,12%
13,C#Cc1cccc(Nc2ncnc3ccc(-c4cnc(N)nc4)cc23)c1,24.8%
14,O=C(c1ccc(Cl)cc1)N1CCN(c2ccnc3cc(Cl)ccc23)CC1,71.5%
15,COc1ccc(/C=C2\C(=O)N=C3N2NC(c2cc(Br)ccc2O)C=C(C)N3c2ccccc2)cc1 (stereo not given),90.6%
16,O=C(NCCCCNC(=O)OCc1ccc2c(Cl)cc(Cl)c(O)c2n1)OCc1ccc2c(Cl)cc(Cl)c(O)c2n1,36.7%
17,CCCCCCCCCCCCCCCCCCOc1ccccc1CC(=O)NCC[N+]1(C)CCCC1,43.2%
18,C=C1CC[C@@H]2[C@](C)(COC(C)=O)[C@H](OC(C)=O)CC[C@@]2(C)[C@@H]1CC(Sc1ccccc1)C1=CCOC1=O (stereo not given in full),-1.75% (active)
19,COc1cc(CNS(=O)(=O)c2ccc(C)cc2)ccc1OCc1cn(-c2ccc(Br)cc2)nn1,94.3%
20,CC(=O)Cc1nsc(NC(=O)c2cc(-c3cc(Cl)cc(Cl)c3)oc2C)n1,88.7%
